# Data published in PubChem BioAssay (EPA / NIEHS).
# Activity calls are given as the source filed them. How the source made its calls: active means hit-call score of the fitted dose curve at least 0.9, where 1 is the maximum; inactive means score below 0.9.
# How the values were obtained:
# [1] = ATG_CRE_CIS: Attagene CIS-FACTORIAL HepG2 Assay for human cAMP Responsive Element (CRE) binding protein 3 (AID 2282926); details: HepG2 CRE cis-reporter, Attagene multiplexed mRNA; actives raise or lower the signal
# Summary of the method: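 We dosed HepG2 cells bearing multiple cis-promoter reporter units for 24 h and measured reporter mRNA by RT-PCR with capillary electrophoresis detection. Bidirectional concentration-response fitting used DMSO as negative control.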
# [2] = biological target: CCAAT/enhancer-binding protein beta (Homo sapiens) (UniProt P17676); assay: ATG_C_EBP_CIS: Attagene CIS-FACTORIAL HepG2 Assay for human CCAAT/Enhancer Binding Protein (C/EBP) beta (AID 2282927); details: HepG2 Attagene cis-factorial transcription factor reporter; actives raise or lower the signal
# Summary of the method: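 Chemical-treated HepG2 cells (24 h) bearing cis-regulated reporter constructs were processed for total RNA, then reverse transcription, PCR amplification, fluorescent primer extension and fragment analysis; gain- and loss-of-signal were fitted against DMSO.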
# [3] = ATG_CMV_CIS: Attagene CIS-FACTORIAL HepG2 Assay for human CMV (Internal Marker) (AID 2282928); details: HepG2 CMV promoter reporter, transcription factor profiling; actives raise or lower the signal;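 further: endpoint acts as a background internal control marker rather than a target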
# Summary of the method: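 After transient transfection of HepG2 with reporter transcription units driven by cis-regulatory promoters, cells receive test chemical for 24 h. Labeled reporter amplicons, digested with HpaI, are sized and quantified by capillary electrophoresis against DMSO.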
# [4] = ATG_DR4_LXR_CIS: Attagene CIS-FACTORIAL HepG2 Assay for human Liver X Receptor (LXR), DR4 submotif (AID 2282929); details: HepG2 Attagene DR4 cis-reporter, mRNA transcription; actives raise or lower the signal
# Summary of the method: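 HepG2 cells transiently transfected with cis-promoter-driven multiplexed reporter units (DR4 element) were dosed for 24 h. Reporter mRNA was quantified by RT-PCR, fluorescent primer extension, HpaI digestion and capillary electrophoresis; bidirectional fitting versus DMSO baseline.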
# [5] = biological target: Aryl hydrocarbon receptor (Homo sapiens) (UniProt P35869); assay: ATG_Ahr_CIS: Attagene CIS-FACTORIAL HepG2 Assay for human Aryl Hydrocarbon Receptor (Ahr) (AID 2282930); details: HepG2 AhR cis-factorial reporter transcription; actives raise or lower the signal
# Summary of the method: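 Following 24 h of chemical dosing, transfected HepG2 liver cells with cis-driven reporter units were lysed for RNA; reporter mRNA was quantified via RT-PCR and capillary electrophoresis, and responses fitted bidirectionally from DMSO.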
# [6] = ATG_AP_1_CIS: Attagene CIS-FACTORIAL HepG2 Assay for human Activator Protein 1 (AP-1) (AID 2282931); details: HepG2 Attagene cis-factorial AP-1 reporter mRNA; actives raise or lower the signal
# Summary of the method: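 HepG2 cells transiently transfected with cis-element-driven multiplex reporter units; 24 h compound exposure. Reporter mRNA quantified by RT-PCR, FAM-labelled fragments resolved by capillary electrophoresis; bidirectional fit versus DMSO baseline.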
# [7] = ATG_AP_2_CIS: Attagene CIS-FACTORIAL HepG2 Assay for human Activator Protein 2 (AP-2) (AID 2282932); details: HepG2 AP-2 cis-reporter, Attagene transcription factor profiling; actives raise or lower the signal
# Summary of the method: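 HepG2 cells were transiently transfected with multiple cis-promoter reporter transcription units and dosed for 24 h. Reporter mRNA was measured by RT-PCR with capillary electrophoresis fluorescence; bidirectional fits relative to DMSO baseline.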
# [8] = biological target: Transcription factor E2F1 (Homo sapiens) (UniProt Q01094); assay: ATG_E2F_CIS: Attagene CIS-FACTORIAL HepG2 Assay for human E2F Transcription Factor 1 (AID 2282935); details: HepG2 Attagene cis-reporter, E2F reporter RNA transcripts; actives raise or lower the signal
# Summary of the method: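 HepG2 cells transiently transfected with multiplexed cis-element reporter units, dosed for 24 h. Reporter mRNA measured by RT-PCR, 6-FAM primer-extension labeling, HpaI digestion and capillary electrophoresis; bidirectional fit versus DMSO baseline.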
# [9] = ATG_E_Box_CIS: Attagene CIS-FACTORIAL HepG2 Assay for human Enhancer Box (E-box) (AID 2282936); details: HepG2 E-box cis-reporter transcription, actives raise or lower the signal
# Summary of the method: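 HepG2 cells transiently transfected with multiplexed cis-element reporter units sensing endogenous transcription factor activity; 24 h compound exposure. Reporter mRNA measured by RT-PCR, 6-FAM primer extension, HpaI digestion and capillary electrophoresis; bidirectional fit versus DMSO.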
# [10] = ATG_EGR_CIS: Attagene CIS-FACTORIAL HepG2 Assay for human Early Growth Response 1 (EGR1) (AID 2282938); details: HepG2 Attagene CIS-FACTORIAL EGR reporter mRNA; actives raise or lower the signal
# Summary of the method: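 HepG2 cells transiently transfected with cis-promoter-driven multiplexed reporter transcription units; reporter mRNA measured 24 h after compound dosing by RT-PCR, 6-FAM primer extension, HpaI digestion and capillary electrophoresis. Bidirectional fit versus DMSO baseline.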
# [11] = ATG_M_19_CIS: Attagene CIS-FACTORIAL HepG2 Assay for M19 Transcription Factor (Internal Marker) (AID 2282939); details: HepG2 Attagene CIS-FACTORIAL M19 internal marker reporter; actives raise or lower the signal
# Summary of the method: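 Background-control endpoint from a multiplexed HepG2 reporter panel. Cells carrying cis-regulated reporter constructs are treated 24 h, then reporter transcripts are amplified, fluorescently labelled and sized by capillary electrophoresis. DMSO defines baseline.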
# [12] = ATG_ERE_CIS: Attagene CIS-FACTORIAL HepG2 Assay for Estrogen Response Element (ERE) (AID 2282940); details: HepG2 ERE cis-reporter, Attagene RNA transcript; actives raise or lower the signal
# Summary of the method: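 Cells used were human hepatoma HepG2, transfected with multiple reporter transcription units under cis-regulatory promoters. Reporter mRNA, read 24 h post-dosing via fluorescent RT-PCR products on capillary electrophoresis, was fitted bidirectionally relative to DMSO.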
# [13] = ATG_Ets_CIS: Attagene CIS-FACTORIAL HepG2 Assay for human Erythroblast Transformation Specific (ETS) (AID 2282941); details: HepG2 ETS cis-reporter transcription, actives raise or lower the signal
# Summary of the method: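 Human HepG2 hepatoma cells were transiently transfected with promoter-driven reporter constructs and treated for 24 hours. Reporter transcripts were quantified by RT-PCR with fluorescent primer extension; bidirectional curve fitting used DMSO as reference.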
# [14] = biological target: Hepatocyte nuclear factor 3-beta (Homo sapiens) (UniProt Q9Y261); assay: ATG_FoxA2_CIS: Attagene CIS-FACTORIAL HepG2 Assay for human Forkhead box A2 (FOXA2) (AID 2282942); details: HepG2 cis-reporter transcription factor activity, 24 h; actives raise or lower the signal
# Summary of the method: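 HepG2 cells transiently transfected with multiple cis-regulated reporter transcription units, dosed for 24 h. Reporter mRNA measured by RT-PCR, 6-FAM labelling, HpaI digestion and capillary electrophoresis; bidirectional fitting against DMSO baseline.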
# [15] = ATG_FoxO_CIS: Attagene CIS-FACTORIAL HepG2 Assay for human Forkhead box O (FoxO) (AID 2282943); details: HepG2 Attagene cis-reporter, FoxO element, mRNA; actives raise or lower the signal
# Summary of the method: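 24 h chemical exposure, HepG2 with transient cis-MRTU transfection. RNA extraction, oligo(dT) RT, reporter-specific PCR, primer-extension labelling, HpaI digestion, CE fragment analysis; bidirectional fit, DMSO baseline.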
# [16] = ATG_GATA_CIS: Attagene CIS-FACTORIAL HepG2 Assay for human GATA Binding Protein (AID 2282944); details: HepG2 GATA cis-element reporter, Attagene multiplex mRNA; actives raise or lower the signal
# Summary of the method: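 Endogenous transcription factor activity was captured through cis-promoter-driven reporters in transfected HepG2 cells. After 24 h exposure, reporter transcripts were quantified by RT-PCR with fluorescent capillary electrophoresis, and responses fitted both directions against DMSO.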
# [17] = ATG_GLI_CIS: Attagene CIS-FACTORIAL HepG2 Assay for human Zinc Finger Protein GLI1 (AID 2282945); details: HepG2, Attagene cis-factorial reporter mRNA, GLI element; actives raise or lower the signal
# Summary of the method: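 HepG2 cells transiently transfected with cis-promoter multiplexed reporter units report endogenous transcription factor activity. After 24 h chemical exposure, reporter mRNA was quantified by RT-PCR, 6-FAM labelling, HpaI digestion and capillary electrophoresis, with bidirectional fitting against DMSO.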
# [18] = biological target: Retinoic acid receptor alpha (Homo sapiens) (UniProt P10276); assay: ATG_DR5_RAR_CIS: Attagene CIS-FACTORIAL HepG2 Assay for human Retinoic Acid Receptor Alpha (RARE), DR5 submotif (AID 2282934); details: HepG2 Attagene cis-factorial RARE DR5 reporter, mRNA; actives raise or lower the signal
# Summary of the method: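 Transfected HepG2 reporter cells are exposed to chemicals for 24 h. Then RNA is extracted and the DR5 element reporter transcript is measured by RT-PCR and capillary electrophoresis, with bidirectional curve fitting relative to DMSO.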
# [19] = ATG_M_61_CIS: Attagene CIS-FACTORIAL HepG2 Assay for M61 Transcription Factor (Internal Marker) (AID 2282937); details: HepG2 Attagene CIS-FACTORIAL M61 internal marker reporter; actives raise or lower the signal
# Summary of the method: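 HepG2 cells transiently transfected with cis-element-driven multiple reporter transcription units, dosed for 24 h. Reporter mRNA measured by RT-PCR, 6-FAM primer-extension labelling, HpaI digestion and capillary electrophoresis; bidirectional fit versus DMSO baseline.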
# [20] = ATG_BRE_CIS: Attagene CIS-FACTORIAL HepG2 Assay for human Bone Morphogenetic Protein (BMP) Response Element (BRE) (AID 2282933); details: HepG2 BMP response element reporter, Attagene transcription factor profiling; actives raise or lower the signal
# Summary of the method: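 Endogenous transcription factor activity at a BMP response element was monitored in transfected HepG2 cells 24 h after dosing. Fluorescent RT-PCR products were resolved by capillary electrophoresis, and activity was fitted in both directions versus DMSO.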
# CCAAT/enhancer-binding protein beta (Homo sapiens), sequence (P17676 whole entry, looked up, the tested form may be a part): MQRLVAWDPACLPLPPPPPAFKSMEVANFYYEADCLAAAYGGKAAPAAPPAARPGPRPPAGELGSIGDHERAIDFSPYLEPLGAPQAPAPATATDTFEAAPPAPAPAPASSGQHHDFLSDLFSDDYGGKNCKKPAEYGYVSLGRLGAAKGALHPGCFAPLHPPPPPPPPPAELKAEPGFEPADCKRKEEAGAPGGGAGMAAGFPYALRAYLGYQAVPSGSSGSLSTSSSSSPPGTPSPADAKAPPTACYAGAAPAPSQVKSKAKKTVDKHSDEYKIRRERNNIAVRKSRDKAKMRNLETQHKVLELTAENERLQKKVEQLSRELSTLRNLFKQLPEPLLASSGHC
# Transcription factor E2F1 (Homo sapiens), sequence (Q01094 whole entry, looked up): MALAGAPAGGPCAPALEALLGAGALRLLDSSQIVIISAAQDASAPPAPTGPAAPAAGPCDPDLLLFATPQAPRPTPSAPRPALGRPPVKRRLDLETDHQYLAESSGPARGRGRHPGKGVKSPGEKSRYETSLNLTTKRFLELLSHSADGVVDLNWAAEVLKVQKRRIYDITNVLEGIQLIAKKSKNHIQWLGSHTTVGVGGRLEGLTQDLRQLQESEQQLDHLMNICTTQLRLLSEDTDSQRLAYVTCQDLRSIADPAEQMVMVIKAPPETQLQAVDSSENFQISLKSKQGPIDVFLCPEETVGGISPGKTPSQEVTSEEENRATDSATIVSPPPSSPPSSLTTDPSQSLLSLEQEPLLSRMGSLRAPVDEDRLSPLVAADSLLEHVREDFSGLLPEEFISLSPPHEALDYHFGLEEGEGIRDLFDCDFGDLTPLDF
# Hepatocyte nuclear factor 3-beta (Homo sapiens), sequence (Q9Y261 whole entry, looked up): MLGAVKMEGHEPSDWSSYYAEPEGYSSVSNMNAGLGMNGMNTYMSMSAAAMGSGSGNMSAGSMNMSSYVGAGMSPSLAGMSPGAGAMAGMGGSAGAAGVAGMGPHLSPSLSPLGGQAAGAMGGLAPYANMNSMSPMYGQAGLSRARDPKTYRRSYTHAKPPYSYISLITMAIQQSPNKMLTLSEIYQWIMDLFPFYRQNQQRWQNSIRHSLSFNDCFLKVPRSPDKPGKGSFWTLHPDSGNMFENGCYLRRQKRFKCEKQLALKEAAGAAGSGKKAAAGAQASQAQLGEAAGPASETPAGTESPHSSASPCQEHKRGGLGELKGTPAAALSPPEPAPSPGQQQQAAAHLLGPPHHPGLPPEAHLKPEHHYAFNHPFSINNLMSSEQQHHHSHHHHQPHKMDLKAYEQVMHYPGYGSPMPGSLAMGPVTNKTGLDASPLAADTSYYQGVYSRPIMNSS
# Aryl hydrocarbon receptor (Homo sapiens), sequence (P35869 whole entry, looked up): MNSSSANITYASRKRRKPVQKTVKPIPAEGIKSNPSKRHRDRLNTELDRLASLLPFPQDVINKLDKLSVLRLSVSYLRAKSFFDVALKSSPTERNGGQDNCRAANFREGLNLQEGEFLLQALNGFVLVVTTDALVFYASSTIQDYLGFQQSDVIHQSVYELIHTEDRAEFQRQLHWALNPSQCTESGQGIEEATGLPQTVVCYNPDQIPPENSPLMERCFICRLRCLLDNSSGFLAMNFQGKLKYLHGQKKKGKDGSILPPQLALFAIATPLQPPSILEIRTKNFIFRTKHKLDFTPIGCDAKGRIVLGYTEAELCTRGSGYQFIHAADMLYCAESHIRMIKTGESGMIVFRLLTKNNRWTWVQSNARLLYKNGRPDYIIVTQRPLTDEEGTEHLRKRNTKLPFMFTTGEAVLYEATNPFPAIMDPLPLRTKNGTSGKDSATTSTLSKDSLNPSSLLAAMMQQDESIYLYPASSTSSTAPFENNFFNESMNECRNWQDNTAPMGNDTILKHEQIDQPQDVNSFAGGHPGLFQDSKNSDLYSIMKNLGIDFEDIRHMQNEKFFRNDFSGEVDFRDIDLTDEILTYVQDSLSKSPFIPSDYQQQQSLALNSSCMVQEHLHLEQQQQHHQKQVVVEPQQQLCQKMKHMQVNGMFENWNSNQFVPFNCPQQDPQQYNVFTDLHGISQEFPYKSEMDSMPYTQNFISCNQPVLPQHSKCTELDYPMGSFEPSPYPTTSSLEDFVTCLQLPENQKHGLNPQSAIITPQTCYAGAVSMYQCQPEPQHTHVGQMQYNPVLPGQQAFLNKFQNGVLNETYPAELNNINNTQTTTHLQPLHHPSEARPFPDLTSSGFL
# Retinoic acid receptor alpha (Homo sapiens), sequence (P10276 whole entry, looked up): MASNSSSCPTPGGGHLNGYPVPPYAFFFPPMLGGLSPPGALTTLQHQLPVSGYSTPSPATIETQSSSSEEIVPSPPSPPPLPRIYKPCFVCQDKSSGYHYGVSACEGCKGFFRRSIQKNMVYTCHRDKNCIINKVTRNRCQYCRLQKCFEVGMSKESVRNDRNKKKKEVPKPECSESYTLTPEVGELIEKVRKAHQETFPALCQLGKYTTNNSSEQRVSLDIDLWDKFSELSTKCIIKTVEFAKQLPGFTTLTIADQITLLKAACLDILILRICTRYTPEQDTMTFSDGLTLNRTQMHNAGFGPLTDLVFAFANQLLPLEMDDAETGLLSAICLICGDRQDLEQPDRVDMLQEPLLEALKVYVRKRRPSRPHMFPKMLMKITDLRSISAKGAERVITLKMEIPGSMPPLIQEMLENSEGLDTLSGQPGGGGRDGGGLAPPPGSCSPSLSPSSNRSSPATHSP
structure (smiles),measurement,setting,value
OCCN1CCNCC1,outcome,[1],inactive
same,outcome,[2],inactive
same,outcome,[3],inactive
same,outcome,[4],inactive
same,outcome,[5],inactive
same,outcome,[6],inactive
same,outcome,[7],inactive
same,outcome,[8],inactive
same,outcome,[9],inactive
same,outcome,[10],inactive
same,outcome,[11],inactive
same,outcome,[12],inactive
same,outcome,[13],inactive
same,outcome,[14],inactive
same,outcome,[15],inactive
same,outcome,[16],inactive
same,outcome,[17],inactive
CN1Cc2c(N)cccc2C(c2ccccc2)C1 (stereo not given),outcome,[1],inactive
same,outcome,[2],inactive
same,outcome,[3],inactive
same,outcome,[4],inactive
same,AC50,[5],59.1 µM (active)
same,outcome,[7],inactive
same,outcome,[18],inactive
same,outcome,[8],inactive
same,outcome,[9],inactive
same,outcome,[19],inactive
same,outcome,[11],inactive
same,outcome,[13],inactive
same,outcome,[14],inactive
same,outcome,[15],inactive
same,outcome,[16],inactive
same,outcome,[17],inactive
CC(C#N)(CCC(=O)O)N=NC(C)(C#N)CCC(=O)O (stereo not given),outcome,[1],inactive
same,outcome,[2],inactive
same,outcome,[3],inactive
same,outcome,[4],inactive
same,outcome,[5],inactive
same,outcome,[7],inactive
same,outcome,[20],inactive
same,outcome,[8],inactive
same,outcome,[9],inactive
same,outcome,[19],inactive
same,outcome,[10],inactive
same,outcome,[11],inactive
same,outcome,[13],inactive
same,outcome,[14],inactive
same,outcome,[15],inactive
same,outcome,[16],inactive
same,outcome,[17],inactive
